D1 antag – Antagonist of Human D 1 Dopamine Receptor: qHTS | D(1A) dopamine receptor (Homo sapiens), P21728 | HEK293 TREx D1 cells, calcium flux, dopamine EC80; active compounds read low | activity change, negative = inhibition, % at 10 µM | actives 3.2% (n = 360,000) | AID 504652, 2011; in the data active = activity change below about -30%
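Antagonism measured as reduced calcium response to an EC80 dopamine addition following 180 s compound pre-read; cells were inducible HEK293 Trex D1 plated overnight at 30 C, read kinetically at 1 cycle/sec.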
D1 potentiator – Potentiators of Human D1 Dopamine Receptor: qHTS. D(1A) dopamine receptor (Homo sapiens), P21728. HEK293 TREx D1 cells, calcium flux, dopamine EC20 potentiation. potentiation, % at 10 µM. actives 0.036% (n = 360,000); in the data active = potentiation above about 30%
D1 agonist – Allosteric Agonists of the Human D1 Dopamine Receptor: qHTS; D(1A) dopamine receptor (Homo sapiens), P21728; HEK293 T-REx D1 cells, calcium flux, agonist mode; activation, % at 2 µM; actives 1% (n = 360,000); AID 504660, 2011
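Agonism was scored from calcium flux recorded over 180 s (1 read/s) after pintool compound addition, following a 10-cycle baseline. Cells were inducible force-coupled HEK293 TREx D1, plated overnight at 30 C and loaded with no-wash calcium dye.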
TRHR agonist – qHTS for Small Molecule Agonists and Allosteric Enhancers of Human TRH Receptor: Primary Screen for Agonists | actives 0.18% (n = 360,000) | AID 493084, 2011 | TRHR cells, calcium flux fluo-8, FDSS agonist mode | activation, % at 2 µM
Target sequence (P34981 whole entry, looked up): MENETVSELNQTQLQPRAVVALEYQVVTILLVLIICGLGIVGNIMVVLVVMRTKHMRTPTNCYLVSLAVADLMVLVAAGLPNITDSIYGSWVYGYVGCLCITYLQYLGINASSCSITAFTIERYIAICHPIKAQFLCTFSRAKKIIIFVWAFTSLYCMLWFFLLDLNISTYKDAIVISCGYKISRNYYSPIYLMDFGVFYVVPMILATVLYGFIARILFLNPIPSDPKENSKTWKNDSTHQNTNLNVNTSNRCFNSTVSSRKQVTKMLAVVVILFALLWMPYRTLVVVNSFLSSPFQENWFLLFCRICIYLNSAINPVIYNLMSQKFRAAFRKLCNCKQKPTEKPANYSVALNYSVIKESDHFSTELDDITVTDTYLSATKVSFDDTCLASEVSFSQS
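Read-out: compound-evoked intracellular calcium rise in TRHR cells, fluo-8 dye, kinetic FDSS fluorescence at 1 s/cycle following a 10-cycle baseline. Cells cultured overnight before dye loading (30 min–1.5 h, RT).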
TRHR PAM – qHTS for Small Molecule Agonists and Allosteric Enhancers of Human TRH Receptor: Primary Screen for Enhancers; Thyrotropin-releasing hormone receptor (Homo sapiens), P34981; TRHR cells, fluo-8 calcium fluorescence, EC20 TRH enhancement; enhancement, % at 2 µM; actives 0.66% (n = 360,000); AID 493056, 2011; in the data active = enhancement above about 30%
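Enhancer read-out: after compound pinning and an initial kinetic agonist-mode read, an EC20 of TRH (10 nM final) was injected and fluo-8 calcium signal (Ex 480/Em 530) followed at 1 s/cycle for 100 cycles in TRHR-expressing cells.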
A number is an active result; – = inactive; ! = a repeat was not active. A selection: hits, their analogues and other compounds. The true share with any hit is near 4.7%. Cut-off read from the data, not from the text of the source, unless noted: active = activation above about 30%; inactive = the rest.

SMILES	D1 antag	D1 potentiator	D1 agonist	TRHR agonist	TRHR PAM
CCN(Cc1cc2ccccc2[nH]c1=O)S(=O)(=O)c1ccc(OC)cc1	-39.3	–	–	–	–
Cc1cc(C)c(C(=O)NC2CC(C)(C)Cc3c2cnn3-c2cccc(F)c2)[nH]1 (stereo not given)	–	–	–	–	–
CCCn1c(SCC(=O)c2ccc3c(c2)OCCO3)nnc1-c1ccco1	-36	–	–	–	–
CCOc1ccc(NS(=O)(=O)c2ccc(C(=O)N3CCN(c4ncccn4)CC3)cc2)cc1	–	–	–	–	–
Cc1ccc(NC(=O)CC2SC(=NCC3CCCO3)NC2=O)cc1Cl (stereo not given)	–	–	–	–	–
C/C(=N\OCC(=O)N/N=C/c1ccccc1)c1cccs1	–	–	–	–	35.1
CSCCC(NC(=O)c1ccccc1Cl)C(=O)N1CCCCC1 (stereo not given)	–	–	–	–	–
CC(=O)N1CCc2cc(S(=O)(=O)N3CCN(S(=O)(=O)c4c(F)cccc4F)CC3)ccc21	–	–	–	–	–
COc1cc(NC(=O)c2ccc(C)c(Cl)c2)ccc1NC(=O)c1cc2ccccc2o1	–	–	–	–	–
Cn1cc(CN2CCN(c3ccc(Cl)cn3)CC2)c(-c2ccccc2F)n1	–	–	–	–	–
O=C(Nc1nnc(-c2ccncc2)o1)C1CCCCC1	–	–	–	–	–
COC(=O)CSC1=C(C#N)C(c2cccc(F)c2)CC(=O)N1 (stereo not given)	–	–	–	–	–
CCOC(=O)c1c(C)oc2c(Cl)cc(NS(=O)(=O)c3ccc(Cl)c(C)c3)cc12	-30.6	–	–	–	–
Cc1ccc(S(=O)(=O)N(C)Cc2nc(-c3ccc(Br)cc3)no2)cc1	-36	–	–	–	–
CC(C)(O)C#Cc1ccc(C(=O)N2CCN(c3ccccc3)CC2)cc1	–	–	–	–	34
Cc1cccc(C)c1NC(=O)CN(C)C(=O)[C@H](C)NC(=O)c1ccco1	-80	–	–	–	–
CCCCn1c(=N)n(CC(O)COc2ccccc2)c2ccccc21 (stereo not given)	–	–	–	–	–
CC(=O)Nc1sc(/C(C#N)=C\c2cccc(Cl)c2)nc1-c1ccc(C)cc1	-45	–	244	67	–
CCOC(=O)c1ccc(COC(=O)CNS(=O)(=O)c2ccccc2)cc1	-33	–	–	–	–
O=C(CCC1N=C2c3ccccc3N=C(SCC(=O)Nc3ccccc3F)N2C1=O)NCc1ccco1 (stereo not given)	–	–	–	–	–
CCN(C(=O)CCn1cnc2onc(-c3ccc(F)cc3)c2c1=O)c1ccc(OC)cc1	–	–	–	–	–
C=C1CCC[C@]2(C)C[C@H]3OC(=O)C(CN[C@@H](C)c4ccccc4)[C@H]3CC12 (stereo not given in full)	–	–	36	–	–
Cc1ccc(-c2nnc(Nc3cccc(O)c3)c3ccccc23)cc1S(=O)(=O)N1CCCCC1	–	–	–	–	–
COc1ccc(CC(=O)OCC(=O)c2ccc(OC)c(OC)c2)cc1	-31	–	–	–	–
COc1ccc(S(=O)(=O)NCCS(=O)(=O)N2CCN(c3ccccc3F)CC2)cc1	-38	–	–	–	–
SMILES	D1 antag	D1 potentiator	D1 agonist	TRHR agonist	TRHR PAM
CC1(c2ccc(OC(F)F)cc2)NC(=O)N(CC(=O)Nc2cccc(F)c2)C1=O (stereo not given)	-60.8	–	60.0	–	–
CSCCC(NS(=O)(=O)c1ccc(C)cc1)C(=O)N1CCN(S(=O)(=O)c2ccc(F)cc2)CC1 (stereo not given)	–	–	–	–	–
CCCn1cc(S(=O)(=O)c2cc(C)ccc2C)c(=O)c2cc(F)c(N3CCOCC3)cc21	–	–	–	–	–
COC(=O)CC1COc2ccccc2N1C(=O)/C=C/c1ccccc1 (stereo not given)	–	–	–	–	–
CCn1c(SCC(=O)N(C)C2CCS(=O)(=O)C2)nnc1-c1ccccc1 (stereo not given)	-64	–	–	–	–
COCCNC(=S)N1CCN(c2nc(-c3ccccc3)cs2)CC1	–	–	–	–	–
CC(=O)c1c(C)[nH]c(C(=O)N2c3ccccc3CC2C)c1C (stereo not given)	-41.2	–	–	–	–
O=C(NCc1ccc(F)cc1)c1ccc2c(=O)n3c(nc2c1)CCCCC3	–	–	–	–	–
Cc1ccccc1OCC(=O)Nc1ccccc1C(=O)OCc1cc(=O)n2ccsc2n1	–	–	–	–	–
O=C(c1ccc2c(c1)N(Cc1cccc(Cl)c1)C(=O)c1ccccc1S2(=O)=O)N1CCCCCC1	–	–	–	–	–
CCCOc1ccccc1N/C(N)=N/c1nc(C)cc(C)n1	-58.8	–	–	–	–
O=C(CSc1nc2ccccc2n1Cc1cccc(F)c1)NCc1ccccc1	–	–	–	–	–
Cc1cccc(NC(=O)CSc2ncc3c(n2)-c2ccccc2N(Cc2ccc(F)cc2)S3(=O)=O)c1C	–	–	–	–	–
COc1ccc(C(=O)N2CCC(C(=O)NCc3ccccn3)CC2)cc1	-31	–	–	–	–
O=c1[nH]c([N+](=O)[O-])nn1C(c1ccccc1)c1ccccc1	–	–	–	–	–
OCCNc1nc(NCCC2=CCCCC2)nc(N2CCOCC2)n1	-54	–	–	–	–
Cc1ccc(OC(=O)C2c3ccccc3Oc3ccccc32)cc1C	–	–	32	–	–
CC(C)c1nnc(NC(=O)c2cccs2)s1	-52.6	–	–	–	–
COc1ccccc1N1CCN(CC(O)COCc2cccs2)CC1 (stereo not given)	-37	–	–	–	–
CC(C)(C)NC(=O)CN(Cc1ccc2c(c1)OCO2)C(=O)CCC(=O)Nc1nccs1	–	–	–	–	36
Cc1c(C)n(Cc2ccccc2)c2ccc(C(=O)N3CCN(c4ccc(F)cc4)CC3)cc12	-73.9	–	–	–	–
O=[N+]([O-])c1ccccc1S(=O)(=O)N1CCCC(C(F)(F)F)C1 (stereo not given)	–	–	–	–	–
COc1cc(OC)cc(C(=O)Nc2ccc(S(=O)(=O)N3CCCCC3c3cccnc3)cc2)c1 (stereo not given)	–	–	–	–	–
O=C(C1CCN(S(=O)(=O)c2cccc3cccnc23)CC1)N1CCCC1	–	–	–	–	–
O=C(COC(=O)Cc1c[nH]c2ccccc12)Nc1ccccc1	-34.4	–	–	–	–
C=C(C)CSc1nc2sc3c(c2c(=O)n1-c1ccc(OC)cc1)CCN(C)C3	–	–	–	–	–
COc1ccc(CNC(=O)CS(=O)(=O)c2cccc3nsnc23)cc1	–	–	–	–	–
CC(C)C(=O)NC(=S)Nc1ccc(S(=O)(=O)NC2CCCCC2)cc1	-32	–	–	–	–
CC(C)Oc1ccccc1OCCCOc1cccc2cccnc12	-48	–	–	–	–

From PubChem
